Screening results from PubChem.
In the library only some 3.7% were active in any assay of this set; here they are far more common.
p53 reactivation: qHTS assay for re-activators of p53 using a Luc reporter; Potency, µM (series often up to 92.2 µM), for the others: at the top dose activity change, positive = activation, hits mostly activators; H1299 p53-A138V BP100-luciferase reporter, luminescence, 24 h; hit rate 0.063% among 320,000; AID 504706, 2011; note: potency is the fitted concentration of half-maximal effect; % of control where 0% means no effect; nearly all actives have a fitted effect of over 45% in size
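p53-null H1299 cells stably carrying temperature-sensitive p53-A138V and a BP100-luciferase reporter were pinned with compounds (4-point, 1:5 series) and held 24 hrs at 37 deg C. Luminescence was read 10 min after detection reagent.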
Nrf2 block: Nrf2 qHTS screen for inhibitors | A549 ARE-Fluc reporter, luciferase luminescence, 18-24 h | Potency, µM (doses to about 46 µM), for the others: top-dose activity change, negative = inhibition, hits mostly inhibitors | hit rate 2.1% among 360,000 | AID 504444, 2011; note: potency is the fitted concentration of half-maximal effect; % is set by controls: 0 for no effect and ±100 for the full control effect; nearly all actives have a fitted effect of over 60% in size
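Nrf2 activity is the BugLite luminescence, read 15 min after reagent at room temperature, following CellTiter-Fluor cytotoxicity readout (30 min, 37C). Compound titrations were applied for 18-24 h to 5000 A549 ARE_Fluc cells/well in 5% FBS OPTI-MEM.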
A549 viability: Nrf2 qHTS screen for inhibitors: counterscreen for cytotoxicity | A549 ARE-Fluc cells, CellTiter-Fluor viability, 18-24 h | Potency, µM (titrated, usually from 46 µM), for the others: top-dose activity change, negative = cytotoxicity, usual class: inhibitors | hit rate 0.16% among 390,000; note: potency is the fitted concentration of half-maximal effect; % is set by controls: 0 for no effect and ±100 for the full control effect
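A549 ARE-Fluc cells in 5% FBS OPTI-MEM, 5000 cells/well, rested 2 h then exposed to compounds in concentration-response for 18-24 h at 37 °C. Viability by CellTiter-Fluor fluorescence (Ex 405/Em 525) after 30 min; luciferase luminescence (BugLite, 15 min, RT) read afterwards.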
ClpP mod: qHTS Assay for Activators of ClpP; purified B. subtilis ClpP, FRET peptide cleavage, 20 min; hit rate 1.9% among 340,000; Potency, µM (doses to about 57.5 µM), inactives show at the top dose activity change, negative = active; AID 651965, 2013; active = well fitted falling curve with a large enough effect; inconclusive = small, poorly fitted or top-dose-only effect; inactive = no such curve, though single readings can be large or run the other way; note: potency is the fitted concentration of half-maximal effect; the source files actives as falling curves though it sought activators and does not explain the sign; nearly all actives have a fitted effect of over 65% in size
Target sequence (P80244 whole entry, looked up): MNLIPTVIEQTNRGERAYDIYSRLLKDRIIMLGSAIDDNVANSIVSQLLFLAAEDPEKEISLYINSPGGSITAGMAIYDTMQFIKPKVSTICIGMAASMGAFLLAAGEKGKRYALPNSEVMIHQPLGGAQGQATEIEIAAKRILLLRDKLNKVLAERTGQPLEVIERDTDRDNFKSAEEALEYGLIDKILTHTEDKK
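ClpP 10 microg/mL final, pH 8 Tris/KCl buffer with BSA, glycerol, Tween-20; compound pinned in; FRET-FV substrate; RT 20 min; Ex320/Em430; ΔFRET vs ADEP 5.8 microM, DMSO, no enzyme.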
Nrf2 activator: qHTS of Nrf2 Activators | hit rate 0.31% among 410,000 | AID 624171, 2012 | AREc32 ARE-luciferase reporter (MCF7-derived line), luminescence, 24 h | Potency, µM (series often up to 46.1 µM), inactives show top-dose activation, hits mostly activators; note: potency is the fitted concentration of half-maximal effect; % of control where 0% means no effect; nearly all actives have a fitted effect of over 65% in size
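Luminescent ARE reporter assay in AREc32_Fluc cells: overnight plating at 37 deg C, 24 hr compound incubation, Steady-Glo added, 30 min RT before reading.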
miR-21 reporter: qHTS Assay for Modulators of miRNAs and/orActivators of miR-21; HeLa miR-21 FLuc reporter, luciferase, 48 h; 340,000 tested, under 10 active; Potency, µM (series often up to 38.3 µM), for inactives: at the highest dose activity change, positive = activation, usual class: activators; AID 2288, 2010;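 note: % of control where 0% means no effect; miR-21 action dims this reporter so a rising signal means less miR-21 action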
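HeLa cells endogenously expressing miR-21, stably carrying CMV-driven firefly luciferase with a downstream miR-21 binding site, 2000 cells/well. Titrations up to approximately 40 uM, 48 hours; luciferase luminescence read.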
* = called active by the depositor; u = inconclusive; x = no result given; [ ] = another dose, or the depositor's remark. Unless noted, calls come from the whole dose curve; as a rule, active = well fitted curve in the direction sought with a large enough effect; inconclusive = small, poorly fitted or top-dose-only effect, or another doubt; inactive = no such curve, though single readings can be large; an effect the other way counts as inactive or inconclusive.

SMILES	p53 reactivation	Nrf2 block	A549 viability	ClpP mod	Nrf2 activator	miR-21 reporter
CC(C)Oc1ccc(C(=O)Nc2ccc(NC(=O)c3ccco3)c(Cl)c2)cc1	-2%	u	-8%	u	1%	-26%
O=C(/C=C/Nc1cccc(O)c1)c1ccccc1	u	-18%	-17%	-4%	14µM*	-6%
CCn1nc(C(=O)NNC(=O)c2ccc(OC(F)F)cc2)c2ccccc2c1=O	7%	-10%	14%	1%	0%	x
CCOc1ccc(N(C(C)=O)c2nc(C)cc(C)c2C#N)cc1	-4%	x	-1%	25µM*	0%	-5%
Cc1cc(NCCCN2CCOCC2)n2c(nc3ccccc32)c1C#N	-5%	-16%	-6%	-2%	0%	-6%
Cc1ccc(NC(=O)C(C)c2ccc(-c3ccccc3)c(F)c2)cc1 (stereo not given)	-10%	15µM*	u	35µM*	0%	18%
Cc1nc2scc(C)n2c(=O)c1S(=O)(=O)NCCc1ccc(Cl)cc1	0%	3%	u	x	-1%	1%
Cc1ccc(NC(=O)Cn2c(=O)c3ccc(Cl)cc3n3nncc23)cc1	x	7%	1%	2%	-1%	-2%
Cc1ccc(CNC(=S)NC2CCC(C(C)(C)C)CC2)cc1 (stereo not given)	-1%	21µM*	-23%	-3%	-2%	2%
c1cnc(N2CCN(c3nc4ccccc4n4cnnc34)CC2)nc1	-7%	x	13%	-21%	-2%	-16%
CCCCn1nc(NC(=O)CCC)c2cc3cc(OC)ccc3nc21	-4%	16%	1%	32µM*	4%	-8%
CC(Nc1nc(N2CCCCC2)nc2ccccc12)c1ccccc1 (stereo not given)	8%	u	u	28µM*	3%	u
COc1ccc(C(=O)O/N=C/c2c(C(F)(F)F)nn(C)c2SCc2ccccc2Cl)cc1	-2%	u	u	-1%	0%	-3%
CCC(=O)Nc1c(C#N)c2nc3ccccc3nc2n1-c1ccccc1C	12%	-12%	9%	3.5µM*	0%	-6%
CCc1cc(C(=O)N2CCCC(N3CCN(c4cccc(C(F)(F)F)c4)CC3)C2)n(C)n1 (stereo not given)	3%	8.2µM*	-17%	-2%	0%	27%
CCOc1ccc(NC(=O)Cn2cc(C(=O)c3ccc(F)cc3)c(=O)c3cc4c(cc32)OCO4)cc1	x	9%	2%	-4%	2%	7%
CC(C)c1nn2c(=O)cc(COC(=O)c3ccccc3NC(=O)c3cccc(Cl)c3)nc2s1	x	x	2%	10µM*	-1%	-4%
O=C(NCc1ccc2c(c1)OCO2)C(=O)NCC1OCCN1S(=O)(=O)c1ccc(Cl)cc1 (stereo not given)	-5%	26µM*	-5%	-1%	0%	11%
CC(C)COc1ccc(C(=O)Nc2ccc(NC(=O)c3ccco3)c(Cl)c2)cc1	0%	16µM*	u	-6%	0%	-7%
COc1ccc(C2=NS(=O)(=O)N(C)C(C(=O)NCc3ccccc3)=C2)cc1OC	7%	-12%	-19%	-1%	0%	-5%
CC1CCCN(C(=O)c2ccc(OC3CCN(CCc4ccccc4)CC3)cc2)C1 (stereo not given)	-2%	16µM*	1%	-2%	0%	2%
Cn1c(=O)n(C)c2cc(NC(=O)CCl)ccc21	-41%	18µM*	u	3%	u	u
CCC(=O)NC(c1cccs1)c1cc(Cl)c2ccccc2c1O (stereo not given)	-16%	2%	11%	x	6%	x
CCCC(=O)c1ccc(N2CCCCCC2)c(F)c1	40µM*	x	5%	-14%	-1%	-38%
Cc1ccc(OCCC(=O)NNC(=O)c2ccncc2)cc1	x	x	x	-1%	1%	x
SMILES	p53 reactivation	Nrf2 block	A549 viability	ClpP mod	Nrf2 activator	miR-21 reporter
O=C(c1nn2c(C(F)(F)F)cc(-c3ccccc3)nc2c1Cl)N1CCOCC1	-2%	8%	-11%	0%	5%	-7%
Cc1ccc(-n2ncc(C(=O)NCc3ccco3)c2C2CCN(C(=O)OC(C)(C)C)CC2)cc1	x	-26%	8%	1%	2%	7%
O=C(/C=C/c1ccco1)OCc1nnc(-c2ccccc2)o1	2%	1%	1%	-1%	11µM*	-9%
COc1ccc(C(=O)N2CC(=O)Nc3ccc(C)cc3C2c2ccc(F)cc2)c(OC)c1 (stereo not given)	x	9%[9.27 µM]	-12%	2%	4%	19%
O=C(c1cc(C2CC2)nn1-c1ccccc1)N1CCN(S(=O)(=O)c2ccccc2)CC1	9%	-16%	6%	-1%	-1%	x
O=C(NCc1nnnn1-c1ccc(Cl)cc1)c1ccc(Br)o1	-3%	11%	-2%	16µM*	-1%	x
CCc1ccc(N(CC)C(=O)Cn2c(=O)oc3ccccc32)cc1	x	-8%[9.27 µM]	0%	0%	-1%	-6%
Cc1ccc(C(=O)Nc2ncccc2C)o1	x	15%	0%	-3%	0%	x
CC(=O)Nc1ccc(NC(=O)C2CCC(N3C(=O)C4C5C=CC(C6CC56)C4C3=O)CC2)cc1 (stereo not given)	-6%	26µM*	-17%	0%	0%	-1%
O=[N+]([O-])c1cc(S(=O)(=O)Oc2ccccc2)ccc1Cl	x	4%	4%	35µM*	-3%	x
COc1cccc(C(=O)NCCSc2c(-c3ccc(F)cc3)[nH]c3ccccc23)c1OC	x	-1%[9.27 µM]	u	4%	0%	u
CNc1ccc(Br)cc(C(=O)/C=C/c2cc(OC)ccc2OC)c1=O	-45%	u	u	-10%	14µM*	20%
Cc1ccc2c(c1)CC1(CN2C)C(=O)OC2(CCCCC2)OC1=O	9%	-3%	-2%	-3%	0%	-3%
O=S(=O)(c1ccc2c(c1)OCCO2)N1CCN(S(=O)(=O)c2ccc(Cl)cc2F)CC1	x	4%	-1%	x	x	x
CC1(C)CC2CC(C)(CN2C(=O)COC(=O)c2ccc(Cl)cc2N)C1 (stereo not given)	1%	-10%	-12%	28µM*	0%	-2%
Cc1nn2c(N3CCCC3)cc(C(C)C)nc2c1-c1ccccc1	0%	u	-14%	35µM*	-1%	0%
